# Laboratory results as given in PubChem BioAssay AID931 (National Center for Advancing Translational Sciences (NCATS), 2007).
# Inconclusive results are not listed. Entries that show only a call come without a potency. Activity calls are given as the source filed them. Calls come from the whole dose curve; as a rule, active = well fitted cell-killing curve with a large enough effect; inconclusive = small, poorly fitted or top-dose-only effect; inactive = flat fitted curve, though single readings scatter.
# Test: Confirmation and Secondary Assay for Modulators of Hemoglobin Beta Chain Splicing at IVS2 654 locus: Cytotoxicity
# Conditions: HBB IVS2-654 splicing reporter cells; series mostly up to 46.1 µM
# From the text: NIH Chemical Genomics Center [NCGC]
# NIH Molecular Libraries Screening Centers Network [MLSCN]
# PI Name: Dr. Ryszard Kole
# Modulation of Alternative Splicing as Therapy
# Abnormal splicing is associated with a number of diseases, including cancer and genetic diseases such as cystic fibrosis, muscular dystrophy and beta-thalassemia. Alteration of disease associated splicing patterns provides a promising target for treatment. […] Mutations in the second intron of the b-globin gene at positions 654 or 705 are clinically relevant and cause mis-splicing which results in an out of frame gene product.
# Examination of toxicity of select compounds in EGFP-654 HeLa Cells
# HeLa cell lines were stably transfected with a construct in which the EGFP (enhanced green fluorescent protein) cDNA was interrupted by the second intron of the beta-globin gene (IVS2-654). The ISV2 intron contains mutations which cause mis-splicing of EGFP and premature termination of EGFP which results in a nonfluorescent protein product. […] Expression of the transgene was driven by the CMV promoter. Compounds, and related structures identified in the primary screen as potential splicing modulation were examined for their effects on cell toxicity in this follow up assay .
# NCGC Assay Protocol Summary:
# Toxicity Screening. Freshly thawed HeLa EGFP-654 cells were seeded in 5 ul of optimem media (Invitrogen) containing 2 % fetal calf serum (Hyclone) and 1x penicillin/streptomycin (Invitrogen) at a concentration of 500 cells per well in 1536-well plates. Cells were incubated overnight at 37C in 5% CO2. The next day, cells were treated with DMSO, 500 nM antisense ISV2 654 PNA control oligo, or library compound and allowed to grow at 37C in 5% CO2 for 2 days. Cells were treated with 5 ul/well of freshly prepared ATPlite (Perkin Elmer) and cells were allowed to lyse at room temperature for 5 minutes. Luminescence was captured on an Viewlux CCD imager (Perkin Elmer) using a 15 second integration time and cell death was measured by comparing compound treatments to DMSO treatment (no cell death).
# Keywords: Thalassemia, beta-thalassemia, beta-globin, EGFP, ISV2 654, ISV2 705, SSO, PNA, antisense, splicing, ATPlite, toxicity, MLSMR, MLSCN, NIH Roadmap, qHTS, NCGC
row,SMILES,Potency
1,OCC1OC(n2cnc3c(Cl)ncnc32)C(O)C1O (centres undefined),inactive
2,NC1=NC(S)C2N=CN=C2N1 (centres undefined),316 nM (active)
3,Nc1ncnc2c1nc(Cl)n2C1OC(CO)C(O)C1O (centres undefined),inactive
4,OCC1OC(n2cnc3c(=S)nc[nH]c32)C(O)C1O (centres undefined),3160 nM (active)
5,S=C1NC=NC2N=CNC12 (centres undefined),199 nM (active)
6,O=c1[nH]c(=O)n(C2CC(O)C(CO)O2)cc1F (centres undefined),inactive
7,N=c1ccn2c(n1)O[C@@H]1[C@@H](O)[C@H](CO)O[C@H]12,inactive
8,Cn1cnc([N+](=O)[O-])c1Sc1ncnc2nc[nH]c12,316 nM (active)
9,Nc1ncn([C@@H]2O[C@H](CO)[C@@H](O)[C@H]2O)c(=O)n1,1260 nM (active)
10,Nc1nc(=O)n(C2OC(CO)C(O)C2O)cc1Cl (centres undefined),inactive
11,CSc1ncnc2c1ncn2C1OC(CO)C(O)C1O (centres undefined),794 nM (active)
12,Nc1ncnc2c1nc(Br)n2C1OC(CO)C(O)C1O (centres undefined),inactive
13,Nc1nc(Cl)nc2c1ncn2[C@H]1C[C@H](O)[C@@H](CO)O1,inactive
14,Nc1ccn([C@H]2CC[C@@H](CO)O2)c(=O)n1,inactive
